Measured values reported in PubChem BioAssay (NCATS).
A number with no mark means an inactive call. No rule for the calls is given here.

tested on: HIV-1 nucleocapsid protein NCp7 (binding to TG oligonucleotide); assay: HIV Nucleocapsid (AID 346); settings: HIV-1 NC / fluorescein-TGTGTGTG probe, fluorescence polarization;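 also: potency is for inhibitors that block NC binding and lower polarization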
In short: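 NCp7 100 nM + fluorescein TG4xF 10 nM; Hepes pH 7.5/250mM NaCl/1uM ZnCl2/0.004% PEG 20000; 1 hr RT; FP, 45 s exposure; oligo-only wells as negative control.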
Potency is read from the fitted curve at half-maximal effect.

Row | SMILES | Potency
1 | CCNc1ncc2nc(C)c(=O)n(Cc3ccc(F)cc3)c2n1 | > 20 µM
2 | CC(=O)N1CCC2(CCN(Cc3ccncc3)CC2)CC1 | > 20 µM
3 | O=C(Oc1ccccc1)N1CCC2(CC1)CCN(c1ncccn1)CC2 | > 20 µM
4 | O=C(Nc1ccccc1)N1CC2(CCN(C(=O)c3ccco3)CC2)C1 | > 20 µM
5 | Cn1cc(-c2nc3cnc(N4CCNCC4)nc3n(Cc3ccc(F)cc3)c2=O)c2ccccc21 | 20.8 µM
6 | COc1ccc(Oc2ncc3nc(-c4ccccc4)c(=O)n(C4CC4)c3n2)cc1 | > 20 µM
7 | CS(=O)(=O)N1CCC2(CCN(Cc3ccncc3)CC2)CC1 | > 4 µM
8 | Cc1noc(C)c1-c1nc(N(C)Cc2ccco2)c2ccccc2n1 | > 20 µM
9 | COCC(=O)N1CCC[C@@]2(CCN(Cc3nccs3)C2)C1 | > 20 µM
10 | CN1CCC2(CC1)CCN(C(=O)c1cc(C(F)(F)F)cc(C(F)(F)F)c1)CC2 | > 20 µM
11 | COc1cccc(Nc2ncc3nc(-c4ccccc4)c(=O)n(C[C@H]4CCCO4)c3n2)c1 | > 20 µM
12 | Cc1cnc(CNc2ncnc3ccc(-c4cccc(NS(C)(=O)=O)c4)cc23)cn1 | > 20 µM
13 | Cc1noc(C)c1-c1nccc(NCCN2CCOCC2)n1 | > 20 µM
14 | COc1cccc(Cn2c(=O)c(-c3cc(F)cc(F)c3)nc3cnc(N(C)C)nc32)c1 | > 4 µM
15 | CCNc1ncc2nc(-c3cccc(C#N)c3)c(=O)n(C)c2n1 | > 20 µM
16 | COc1ccc(-c2nc3cnc(N4CCNCC4)nc3n(Cc3cccs3)c2=O)cc1 | > 20 µM
17 | O=C(c1csnn1)N1CCC2(CCN(Cc3ccccc3)CC2)CC1 | > 20 µM
18 | O=C(Oc1ccccc1)N1CCC2(CCCN(c3ccc(-c4ccccc4)cc3)C2)CC1 | > 20 µM
19 | COc1ncc2nc(-c3ccc(Cl)cc3)c(=O)n(C)c2n1 | > 20 µM
20 | COC(=O)N1CCC2(CCCN(C(c3ccccc3)c3ccccc3)C2)CC1 | > 20 µM

Row | SMILES | Potency
21 | CCNc1ncc2nc(-c3ccccc3)c(=O)n(CCOC)c2n1 | > 20 µM
22 | COC(=O)N1CCC[C@@]2(CCN(c3ncccn3)C2)C1 | > 20 µM
23 | COc1ccc(CNc2ccnc(-c3ccccc3C(F)(F)F)n2)c(OC)c1 | > 20 µM
24 | COc1cccc(-c2ccc3ncnc(NCc4ccccc4)c3c2)c1 | > 20 µM
25 | CN(C)c1ncc2nc(CCc3ccccc3)c(=O)n(-c3ccccc3)c2n1 | > 20 µM
26 | O=c1c(CCc2ccccc2)nc2cncnc2n1Cc1ccccc1Cl | > 20 µM
27 | O=C(c1cccc(F)c1)N1CCC2(CC1)CCN(c1ccncc1)CC2 | > 20 µM
28 | CN1CCN(c2ncc3nc(-c4cc(F)cc(F)c4)c(=O)n(CCC#N)c3n2)CC1 | > 20 µM
29 | CNc1nc(-c2ccc3c(c2)OCO3)nc2ccccc12 | > 20 µM
30 | COCCn1c(=O)c(-c2ccccc2)nc2cnc(Oc3ccccc3)nc21 | > 20 µM
31 | Cn1cccc1C(=O)N1CCC2(CCN(Cc3ccncc3)CC2)CC1 | > 20 µM
32 | O=C(c1cnccn1)N1CCC[C@@]2(CCN(C(c3ccccc3)c3ccccc3)C2)C1 | > 20 µM
33 | Cc1cccc(CNc2nc(-c3ccoc3)nc3ccccc23)c1 | > 20 µM
34 | COc1ccc(CNc2cc(-c3ccoc3)ncn2)c(OC)c1 | > 20 µM
35 | O=c1c(-c2ccccc2)nc2cnc(N3CCOCC3)nc2n1Cc1cccs1 | > 20 µM
36 | COc1ccc(C(=O)N2CCC3(CCCN(C(c4ccccc4)c4ccccc4)C3)CC2)cc1 | > 20 µM
37 | CN(C)Cc1ccccc1-c1cc(-n2ccnc2)ncn1 | > 20 µM
38 | COc1cccc(Cn2c(=O)c(CCc3ccccc3)nc3cnc(N4CCNCC4)nc32)c1 | > 20 µM
39 | O=C(Nc1ccccc1)N1CCC2(CCNCC2)CC1 | > 20 µM
40 | Cn1cc(-c2nc3cnc(OCc4ccccc4)nc3n(CCC#N)c2=O)c2ccccc21 | > 20 µM
